Results reported in PubChem BioAssay AID602242 (Southern Research Specialized Biocontainment Screening …, 2012).
Measured potencies and affinities stand elsewhere. Active and inactive are the calls of the source. How the calls were made is not given here.

Assay: cell-based, strain KU V3526, counter-screen (AID 602242)
Details: VEEV strain V3526 infected cells, CPE inhibition; series mostly up to 50 µM

SMILES | outcome
O=c1c2cc([N+](=O)[O-])ccc2nc(CN2CCN(c3ccccc3)CC2)n1-c1ccccc1F | inactive
O=C(Oc1ccc2ccccc2c1Br)N1CCCCCC1 | inactive
